# Several values for one entry are separate records, joined by “and”; a condition that tells them apart may be missing. Identical values can stand only once. Inconclusive results are not listed. A structure can be active in one record and inactive in another. Activity calls are given as the source filed them. Unless noted, no rule for the calls is given here.
# Legend:
# [1] = liver-stage malaria parasite load reduction – cell-based, known kinase inhibitor set, luminescence, hepatoma host viability (AID 624392); details: Plasmodium liver stage in hepatoma cells, luciferase luminescence, concentration not given here; liver cell % of control: measured here: host liver cell viability; parasite % of control: stronger effect = lower value;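 also: infected cells incubated roughly two days before readout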
# [2] = altered dexamethasone sensitivity, NF-kB reporter, cell-based, luciferase, IL-1B stimulus (AID 624486); details: IL-1B + dexamethasone, luminescence; percent of negative control (+Dex): actives lie on both sides, concentration not given here; z-score: measured here: IL-1B alone, no Dex;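 as to percent of negative control (+Dex): 100% = mean signal of vehicle control wells on the plate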
# [3] = C. elegans survival during P. aeruginosa infection – whole organism (AID 651566);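 also: tested at 14 µM; sign flipped so higher z means a lower ratio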; details: C. elegans killed by P. aeruginosa, survival ratio
# [4] = pro-inflammatory signaling induction in mouse macrophages – cell-based, murine, luminescence (AID 652131); details: murine macrophage pro-inflammatory reporter, stronger effect = higher value
# [5] = inducers of IRF3 signaling, differentiated THP-1 – cell-based, PMA-stimulated THP-1, luminescence (AID 1053176); details: PMA-differentiated THP-1, IRF3 reporter luminescence; stronger effect = higher value
# [6] = MELAS cybrid and Rieske KO viability enhancers – cell-based, MELAS cybrids, Rieske KO mouse fibroblasts, CellTiter-Glo, primary screen (AID 1508586;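 active = mean z-score across replicates of 1.96 or higher in either the MELAS or the Rieske mutant cell line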;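 also: z relative to plate mean and SD of compound and empty wells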); details: low glucose
# [7] = test system: Aerobactin synthetase IucA (Klebsiella pneumoniae); experiment: inhibition of K. pneumoniae IucA enzyme – biochemical, Tocris library, absorbance (AID 1345561); details: purified IucA enzyme assay, absorbance (OD) read-out; stronger effect = lower value;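 tested at 8 µM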;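 also: 100% = enzyme without compound and 0% = no enzyme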
# [8] = viability loss in pontine glioma line – cell-based, SU-DIPG-XVII, MIPE5.0, CellTiter-Glo, qHTS, dose response (AID 1347060; cut-off not given, nearly all actives have AC50 up to about 26 µM;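 also: cells exposed to compound for 48 hours before viability readout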); details: CellTiter-Glo ATP luminescence
# [9] = viability loss in pontine glioma line – cell-based, JHH-DIPG-1, MIPE4.0, CellTiter-Glo, qHTS, dose response (AID 1347062; cut-off not given, nearly all actives have AC50 up to about 27 µM;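 also: cells exposed to compound for two days before readout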); details: JHH-DIPG-1 viability, CellTiter-Glo ATP luminescence
# [10] = viability loss in pontine glioma line – cell-based, SU-DIPG-IV, MIPE4.0, CellTiter-Glo, qHTS, dose response (AID 1347063; cut-off not given, nearly all actives have AC50 up to about 30 µM;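 also: compound exposure lasted 48 hours before the viability readout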); details: CellTiter-Glo ATP luminescence
# [11] = viability loss in pontine glioma line – cell-based, SU-DIPG-XXV, MIPE5.0, CellTiter-Glo, qHTS, dose response (AID 1347065; cut-off not given, nearly all actives have AC50 up to about 26 µM;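 also: cells exposed to compound for 48 hours before ATP readout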); details: CellTiter-Glo ATP luminescence
# [12] = viability loss with induced miR-34 in A549 – imaging, A549 dox-inducible miR-34, nuclei and caspase counts, primary screen (AID 1347080;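 active = compounds whose cell count with miR-34 switched on is under 0.7 times the count with it off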); details: A549 miR-34 inducible, Hoechst nuclei count, 48 h
# [13] = galactose survival enhancers in mitochondrial complex I cybrids – cell-based, galactose medium, ATP luminescence, primary screen (AID 1645843;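 active = z-score of at least 1.8 in each of two replicates, scored against plate mean and spread of sample wells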;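 also: positive z means more ATP and so rescue of galactose-driven cybrid death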); details: complex I mutant cybrid cells, 72 h, stronger effect = higher value
# [14] = target: Cellular tumor antigen p53 (Homo sapiens) (UniProt P04637); experiment: GFP-p53 level modulators in HPV16+ cells – imaging, known kinase inhibitor set, EGFP/DsRed ratio (AID 1053116); details: GFP-p53 stability, stronger effect = higher value; EGFP object count: measured here: GFP-p53 positive objects count;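 also: cells exposed to compounds for 24 h at 37 °C before reading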
# Chain of Cellular tumor antigen p53 (Homo sapiens) (P04637 whole entry, looked up): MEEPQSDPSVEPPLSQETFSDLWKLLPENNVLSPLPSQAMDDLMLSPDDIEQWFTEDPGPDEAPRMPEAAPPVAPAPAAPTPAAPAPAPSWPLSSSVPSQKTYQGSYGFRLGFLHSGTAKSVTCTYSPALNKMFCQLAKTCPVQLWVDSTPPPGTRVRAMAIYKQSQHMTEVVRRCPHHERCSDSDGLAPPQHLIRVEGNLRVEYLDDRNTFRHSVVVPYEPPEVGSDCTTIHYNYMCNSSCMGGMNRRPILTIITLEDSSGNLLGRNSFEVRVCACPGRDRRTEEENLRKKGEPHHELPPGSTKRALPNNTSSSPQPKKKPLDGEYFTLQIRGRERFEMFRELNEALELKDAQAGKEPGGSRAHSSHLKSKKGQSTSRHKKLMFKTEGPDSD
# [15] = MELAS cybrid survival, CellTiter-Glo 48 h, stronger effect = higher value
# [16] = Rieske KO mouse fibroblast survival, CellTiter-Glo 72 h
smiles,measurement,setting,value
COc1ccc2ncn(-c3cc(O[C@H](C)c4ccccc4Cl)c(C(N)=O)s3)c2c1,liver cell % of control,[1],108%
same,parasite % of control,[1],124% (inactive)
same,percent of negative control (+Dex),[2],77.5% (inactive)
same,z-score,[2],-2.52
same,z-score,[3],0.63 (inactive)
same,z-score,[4],-1.39 (inactive)
same,fraction signal,[5],-0.0045 (inactive)
same,z-score,[6]; [15],-0.983 (inactive)
same,z-score,[6]; [16],0.0827
COc1cc2ncn(-c3cc(OCc4ccccc4C(F)(F)F)c(C(N)=O)s3)c2cc1OC,percent of negative control (+Dex),[2],103% (inactive)
same,z-score,[2],-0.44
same,z-score,[3],0.57 (inactive)
same,z-score,[4],-0.405 (inactive)
same,fraction signal,[5],0.0355 (inactive)
same,remaining activity,[7],94.3% (inactive)
same,AC50,[8],1.48 µM (active)
same,AC50,[9],5.9 µM (active)
same,AC50,[10],14.8 µM (active)
same,AC50,[11],1.05 µM (active)
same,fold change,"[12]; stronger effect = lower value, cell number ratio, induced over uninduced",1.05 (inactive)
same,fold change,[12]; measured here: relative caspase fold change +Dox/-Dox,1.26
same,cell count,"[12]; measured here: total cells with miR-34 induction, stronger effect = lower value",1110
same,cell count,[12]; measured here: total cells without miR-34 induction,1060
same,z-score,[6]; [15],-0.422 (inactive)
same,z-score,[6]; [16],-0.574
same,z-score,[13],-0.495 (inactive)
Cn1cc(C2=C(c3cn(C)c4ccc(OCc5ccccc5)cc34)C(=O)NC2=O)c2ccccc21,liver cell % of control,[1],97.7%
same,parasite % of control,[1],46.6% (inactive)
same,percent of negative control (+Dex),[2],101% (inactive)
same,z-score,[2],-0.035
same,EGFP object count,[14],4.5
same,EGFP/DsRed ratio,[14],0.132 (inactive)
same,fraction signal,[5],-0.016 (inactive)
O=C1NC(=NCCc2ccc(F)cc2)SC1=Cc1ccc2ncccc2c1,liver cell % of control,[1],127%
same,parasite % of control,[1],57.5% (inactive)
same,percent of negative control (+Dex),[2],99.5% (inactive)
same,z-score,[2],0.5
same,EGFP object count,[14],1.5
same,EGFP/DsRed ratio,[14],0.0132 (inactive)
same,fraction signal,[5],0.0035 (inactive)
Nc1c(C(=O)c2cccc(CCCN3CCOCC3)c2)cnn1-c1ccc(F)cc1,liver cell % of control,[1],97.8%
same,parasite % of control,[1],48.1% (inactive)
same,percent of negative control (+Dex),[2],109% (inactive)
same,z-score,[2],1.09
same,EGFP object count,[14],6
same,EGFP/DsRed ratio,[14],0.339 (inactive)
same,fraction signal,[5],-0.005 (inactive)
O=C1NC(=NCCc2cccc(Cl)c2)SC1=Cc1ccc2ncccc2c1,liver cell % of control,[1],131%
same,parasite % of control,[1],170% (inactive)
same,percent of negative control (+Dex),[2],89.5% (inactive)
same,z-score,[2],-0.11
same,EGFP object count,[14],15
same,EGFP/DsRed ratio,[14],0.216 (inactive)
same,fraction signal,[5],-0.0025 (inactive)
Cn1cc(C2=C(c3cccc(OCC(O)CO)c3)C(=O)NC2=O)c2ccccc21 (stereo not given),liver cell % of control,[1],160% and 129%
same,parasite % of control,[1],22.3% (inactive) and 22.7% (inactive)
same,percent of negative control (+Dex),[2],136% (active) and 100% (inactive)
same,z-score,[2],-1.71 and 0.045
same,EGFP object count,[14],7 and 9.5
same,EGFP/DsRed ratio,[14],0.14 (inactive) and 0.372 (inactive)
same,fraction signal,[5],0.0035 (inactive) and -0.0025 (inactive)
NC(=O)CCc1ccccc1Oc1nccc(-c2c(-c3ccc(F)cc3)ncn2C2CCNCC2)n1,liver cell % of control,[1],91.6%
same,parasite % of control,[1],151% (inactive)
same,percent of negative control (+Dex),[2],95.5% (inactive)
same,z-score,[2],0.275
same,z-score,[3],0.875 (inactive)
same,z-score,[4],0.861 (inactive)
same,fraction signal,[5],-0.0055 (inactive)
same,z-score,[6]; [15],-0.2 (inactive)
same,z-score,[6]; [16],-0.462

# Source: PubChem BioAssay
